L3MBTL1 block: qHTS Assay for the Inhibitors of L3MBTL1; Lethal(3)malignant brain tumor-like protein 1 (Homo sapiens), Q9Y468; AlphaScreen L3MBTL1–H3K9me1 peptide binding; Potency, µM (series often up to 57.1 µM), actives largely listed as inhibitors; actives 0.66% (n = 230,000); AID 485360, 2010; note: nearly all actives have a fitted effect of over 60% in size
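AlphaScreen assay: L3MBTL1 (50 nM final) was preincubated 30 min at room temperature with biotinylated H3(1-15)K9me1 peptide (75 nM final), then 30 min with library compounds; streptavidin donor and nickel chelate acceptor beads (10 ug/mL final) added, 30 min dark.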
JMJD2A Tudor: qHTS Assay for Inhibitors of JMJD2A-Tudor Domain; AlphaScreen JMJD2A-Tudor / H3K4me3 peptide binding; Potency, µM (highest dose often 114 µM), hits mostly inhibitors; actives 4.4% (n = 390,000); Lysine-specific demethylase 4A (Homo sapiens), O75164; note: nearly all actives have a fitted effect of over 50% in size
HP1b chromo inh: HTS for Inhibitors of HP1-beta Chromodomain Interactions with Methylated Histone Tails; AlphaScreen HP1-beta / biotin-H3K9me3 peptide binding; Chromobox protein homolog 1 (Homo sapiens), P83916; actives 0.56% (n = 390,000); AID 540317, 2011; Potency, µM (highest dose often 114 µM), most hits filed as inhibitors; note: nearly all actives have a fitted effect of over 70% in size
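AlphaScreen: HP1-beta (50 nM) preformed 30 min with biotin-H3(1-18)K9me3 peptide (50 nM) in PBS pH 7.4, 0.01% Tween-20. Compound added for 30 min at RT, then streptavidin donor/nickel chelate acceptor beads (10 ug/mL) for 30 min.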
G9a block: qHTS Assay for Inhibitors of Histone Lysine Methyltransferase G9a; G9a H3K9 monomethylation, AlphaScreen, 2 h; Potency, µM (series often up to 102 µM), usual class: inhibitors; actives 8.8% (n = 350,000); note: nearly all actives have a fitted effect of over 75% in size
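AlphaScreen read-out: biotin-H3K9 peptide (500 nM) methylation by 20 nM enzyme with 20 uM SAM, 2 h at room temperature after 15 min compound preincubation; anti-monomethyl H3K9 antibody plus donor/acceptor beads, 10 min dark.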
Sfp inh: qHTS Assay for Inhibitors of Bacillus subtilis Sfp phosphopantetheinyl transferase (PPTase); Potency, µM, usual class: inhibitors; Biochemical Sfp PPTase activity, qHTS; actives 3.5% (n = 310,000); 4'-phosphopantetheinyl transferase ffp (Bacillus subtilis), Q9F4F7;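 note: the enzyme is Sfp with the accession as filed and its product quenches rhodamine fluorescence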
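After 15 min at room temperature with compound, 15 nM Sfp received 5 uM rhodamine-CoA plus 12.5 uM BHQ-2-ybbR (50 mM Hepes pH 7.6, 10 mM MgCl2). Rate came from the fluorescence difference over 30 min, ex 525/em 598 nm.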
BAZ2B block: qHTS Assay for Inhibitors of BAZ2B. Bromodomain adjacent to zinc finger domain protein 2B (Homo sapiens), Q9UIF8. AlphaScreen BAZ2B-H3K14Ac peptide displacement. Potency, µM (top dose mostly 114 µM), hits mostly inhibitors. actives 4.4% (n = 360,000). AID 504333, 2011; note: nearly all actives have a fitted effect of over 60% in size
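Multi-concentration screen (max 110 uM) measuring displacement of acetylated histone H3 peptide from BAZ2B by AlphaScreen, using 50 nM protein, 50 nM peptide and 10 ug/mL streptavidin donor plus Ni-chelate acceptor beads.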
Numbers stand for hits; 0 = inactive; ? = inconclusive; - = no result shown; ! = not confirmed by another sample; [ ] = dose if it differs, or a comment. Hits are enriched below; roughly 12% of the tested compounds scored in any of these assays. Calls come from the whole dose curve; as a rule, active = well fitted curve in the direction sought with a large enough effect; inconclusive = small, poorly fitted or top-dose-only effect, or another doubt; inactive = no such curve, though single readings can be large; an effect the other way counts as inactive or inconclusive.

SMILES	L3MBTL1 block	JMJD2A Tudor	HP1b chromo inh	G9a block	Sfp inh	BAZ2B block
CCOc1ccc(/C=N/NC(=O)c2cc3ccccc3cc2OC)cc1	-	0	0	0	0	0
CCCCC(=O)NC(=S)NNC(=O)c1ccc(OC)cc1	0	0	0	0[12.7 µM]	0	0
O=C(c1ccc(NS(=O)(=O)c2ccc(F)cc2)cc1)N1CCCCCC1	0	0	0	0	-	0
CCOCCc1nn2c(=O)cc(COC(=O)c3cccc(C)c3)nc2s1	-	0	0	0	-	0
C=CCc1ccc(OCCCNCc2ccccc2)c(OC)c1	0	28µM	?	-	0	50µM
CSc1ccc(/C=C/C(=O)c2ccc(O)cc2)cc1	0	?	0	?	79.4µM	0
O=c1[nH]cnc2c1N1CCC2CC1	0	28.2µM	0	44.7µM	0	?
COc1ccc(OC)c(NC(=O)CN2C(=O)CC(C)Sc3ccccc32)c1 (stereo not given)	-	0	0	0	-	0
CN1CC[C@]23c4ccccc4N[C@H]1[C@]21CCN(C)[C@H]3Nc2ccccc21	0	0	0	?	-	0
Fc1ccccc1COc1ccc2ccccc2c1CNc1nn[nH]n1	0	0	0	0	0	-
O=C(O)C1Cc2c([nH]c3ccccc23)C(c2ccc3c(c2)OCO3)N1 (stereo not given)	0	?	0	35µM	0	0
CCCOc1ccc(C2Nc3cccc4cccc(c34)N2)cc1	0	40µM	?	40µM	0	?
Cc1ccc(-n2c3c(c(=O)[nH]c2=O)C(NS(=O)(=O)c2ccc(Cl)cc2)(C(F)(F)F)C(=O)N3)cc1 (stereo not given)	0	0	0	50.1µM!	0	0
O=C(NCC1CCCO1)c1cc([N+](=O)[O-])ccc1Cl (stereo not given)	-	0	0	50µM	0	0

Screening data deposited in PubChem by National Center for Advancing Translational Sciences (NCATS).
